{
  "source": "PubChem BioAssay",
  "data": [
    {"test": "MRP1 drug-resistance reversers in H69AR cells – cell-based, doxorubicin co-treatment, pilot screen (AID 601)", "settings": "H69AR cells + 2 uM doxorubicin, CellTiter-Glo, 72 h; measured here: viability with 2 uM doxorubicin; at 10 µM; stronger effect = lower value", "units": {"viability": "%"}, "values": [
      {"smiles": "CC1CCc2nn(CC(=O)NCc3ccc4c(c3)OCO4)cc2C1", "note": "(stereo not given)", "viability": 90.6},
      {"smiles": "CCC(C)(C(=O)NC1CCCC1)N(Cc1cccs1)C(C)=O", "note": "(stereo not given)", "viability": 90.2},
      {"smiles": "COc1ccc(CCNC(=O)c2cnn3ccccc23)c(OC)c1OC", "viability": 97},
      {"smiles": "CC1CCCN(S(=O)(=O)c2coc(C(N)=O)c2)C1", "note": "(stereo not given)", "viability": 118},
      {"smiles": "Cn1c(C(=O)NCC2CCCO2)cc2c(=O)n(C)c3ccccc3c21", "note": "(stereo not given)", "viability": 75.1},
      {"smiles": "O=C(Nc1cnn(Cc2ccc(Cl)cc2Cl)c1)c1noc2c1CCCC2", "viability": 85.6},
      {"smiles": "Clc1cccc(N2CCN(Cc3nc(-c4ccccc4)no3)CC2)c1", "viability": 95.4},
      {"smiles": "COC(=O)C1=C(C)NC(C)=C(C(=O)OC)C1C1CC=CCC1", "note": "(stereo not given)", "viability": 77.1},
      {"smiles": "Cc1nnc(SCC(=O)NCc2ccccc2)s1", "viability": 99.3},
      {"smiles": "CC1=C(C(=O)Nc2ccc(F)cc2)C(c2cccc(C)c2)n2nc(CCCO)nc2N1", "note": "(stereo not given)", "viability": 92.5},
      {"smiles": "CCOc1ccc(OCCCCN(C)C)cc1", "viability": 86.7},
      {"smiles": "CCCC(=O)C1=C(N(C)c2ccccc2)CC(C)(C)C(C(=O)OC)C1=O", "note": "(stereo not given)", "viability": 93.2},
      {"smiles": "CC1Cc2ccccc2N1C(=O)C12CCC(C)(C(=O)C1)C2(C)C", "note": "(stereo not given)", "viability": 74.3},
      {"smiles": "CC1CN(c2ccc(Oc3ccccc3)cc2)c2nc3c(c(=O)n(CC(N)=O)c(=O)n3C)n2C1", "note": "(stereo not given)", "viability": 74.4},
      {"smiles": "COc1ccc(N2CCN(C(c3ccccc3)c3sc4nc(C)nn4c3O)CC2)cc1", "note": "(stereo not given)", "viability": 98.4},
      {"smiles": "O=C(CCn1c(=O)oc2ccccc21)NCc1ccco1", "viability": 81},
      {"smiles": "COc1cccc(C2CC(c3ccc(C)cc3)n3nc(N)nc3N2)c1", "note": "(stereo not given)", "viability": 105},
      {"smiles": "Cc1onc(-c2c(Cl)cccc2Cl)c1C(=O)NCC1CCCO1", "note": "(stereo not given)", "viability": 95.2},
      {"smiles": "CC(=O)Nc1cccc(NC(=O)CSc2nn3c(=O)c(C)nnc3s2)c1", "viability": 75.3},
      {"smiles": "Cc1ccc2cc(CCNC(=O)C(C)C)c(=O)[nH]c2c1C", "viability": 92.3},
      {"smiles": "CCOC(=O)c1c(C)n(C)c2c(C)cc(O)c(OC(C)=O)c12", "viability": 87.3},
      {"smiles": "CC(C)(O)C#Cc1ccc(C(=O)N2CCN(C(=O)c3ccco3)CC2)cc1", "viability": 87.9},
      {"smiles": "COc1ccc(-n2ncc3c(N4CCC(C)CC4)ncnc32)cc1", "viability": 41.2},
      {"smiles": "CCc1nc2sc(C)c(C)c2c(=O)n1CCO", "viability": 90.6},
      {"smiles": "COc1cc2c(cc1OC)CN(C(=O)CSc1nc3[nH]ncc3c(=O)n1-c1ccccc1)CC2", "viability": 80.1},
      {"smiles": "Cc1ccccc1-n1c(Cn2c(=O)sc3ccccc32)nnc1SCC(N)=O", "viability": 78.6},
      {"smiles": "Cc1nc2sc(C(c3cccs3)N3CCOCC3)c(O)n2n1", "note": "(stereo not given)", "viability": 93.4},
      {"smiles": "Cc1nc2ccccc2c2oc(C(=O)N3CCN(C(=O)c4ccco4)CC3)cc12", "viability": 83.4},
      {"smiles": "CCC(C)NC(=O)c1cn(CC)c2ccc(S(=O)(=O)N(C)C)cc2c1=O", "note": "(stereo not given)", "viability": 90.6},
      {"smiles": "O=C(OCN1C(=O)c2ccccc2C1=O)C1CCCCC1", "viability": 100},
      {"smiles": "O=C(Nc1nc(-c2ccccn2)cs1)C1CC1", "viability": 101},
      {"smiles": "COCCOC(=O)C1=C(C)N=c2s/c(=C\\c3cccs3)c(=O)n2C1c1cccs1", "note": "(stereo not given)", "viability": 75.9},
      {"smiles": "CCOC(=O)c1sc2nc(NC(=O)C(C)(C)C)sc2c1C", "viability": 67.5},
      {"smiles": "Cn1c(Cc2ccccc2)nnc1SCC(=O)NC1CCCCC1", "viability": 79.6},
      {"smiles": "CCCNC(=O)C1CC(=O)N(c2ccc(OCC(=O)Nc3cc(C)cc(C)c3)cc2)C1", "note": "(stereo not given)", "viability": 91.2},
      {"smiles": "O=P(O)(CN1CCCCCC1)CN1CCCCCC1", "viability": 99.2},
      {"smiles": "O=c1oc2c3c4c(cc2cc1-c1nc2ccccc2[nH]1)CCCN4CCC3", "viability": 80.7},
      {"smiles": "CCOC(=O)c1[nH]c(C)c(C(=O)NC)c1C", "viability": 85},
      {"smiles": "CCCOc1ccc(C2C(C(=O)OC)=CN(CCOC)C=C2C(=O)OC)cc1", "viability": 92.7},
      {"smiles": "CCCCN(CC)CCCNC(=O)c1cc2c(=O)n(C)c3ccccc3c2n1C", "viability": 70.2}
    ]}
  ]
}
